# Assay results reported in PubChem BioAssay (NCI).
# This is part of a sample that, as a whole, favours compounds with a hit. Of some 83,000 tested, about 20% had one in any assay.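 Testing used 96-well plates and a 48-hour single-concentration exposure. Example: -40 means 40% of the starting cells died.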 Unmarked numbers belong to inactive results. The source made the active and inactive calls. Rule for the calls: active = growth percent below 10; inactive = the rest.
# Tests used:
# Assay in all cases: NCI-60 one-dose screen, 48 h (100 = growth as untreated, 0 = no growth, -100 = all killed)
# Conditions in all cases: 10 µM unless noted
# DU-145 prostate = test system: DU-145 prostate
# K-562 leukemia = test system: K-562 leukemia
# MALME-3M melanoma = test system: MALME-3M melanoma
# MDA-MB-231 breast = test system: MDA-MB-231 breast
# RXF 393 renal = test system: RXF 393 renal
# SF-268 CNS = test system: SF-268 CNS
# SF-295 CNS = test system: SF-295 CNS
# SF-539 CNS = test system: SF-539 CNS
# UACC-257 melanoma = test system: UACC-257 melanoma
# M14 melanoma = test system: M14 melanoma
# HCT-15 colon = test system: HCT-15 colon
# HT29 colon = test system: HT29 colon
# SNB-19 CNS = test system: SNB-19 CNS
# U251 CNS = test system: U251 CNS
# PC-3 prostate = test system: PC-3 prostate
# SK-MEL-5 melanoma = test system: SK-MEL-5 melanoma
# UACC-62 melanoma = test system: UACC-62 melanoma
# LOX IMVI melanoma = test system: LOX IMVI melanoma
# SK-MEL-28 melanoma = test system: SK-MEL-28 melanoma
SMILES,growth (DU-145 prostate),growth (K-562 leukemia) [%],growth (MALME-3M melanoma),growth (MDA-MB-231 breast),growth (RXF 393 renal),growth (SF-268 CNS),growth (SF-295 CNS),growth (SF-539 CNS),growth (UACC-257 melanoma),growth (M14 melanoma),growth (HCT-15 colon),growth (HT29 colon) [%],growth (SNB-19 CNS) [%],growth (U251 CNS),growth (PC-3 prostate) [%],growth (SK-MEL-5 melanoma),growth (UACC-62 melanoma),growth (LOX IMVI melanoma),growth (SK-MEL-28 melanoma)
C=CCc1nc2ccccc2s1,114%,96.9,115%,103%,122%,108%,117%,119%,90.4%,108%,94.3%,89.9,110,100%,88.1,114%,106%,99.3%,106%
O=C(O)CSCc1nnc2n(Cc3ccccc3)c(=O)c3c4c(sc3n12)CCCC4,114%,78.6,112%,83.5%,88.5%,112%,57.9%,101%,104%,158%,101%,111,97.3,102%,101,103%,75.4%,88.1%,131%
Cc1ccc2c(c1)/C(=N\N=C/c1cn(C(C)C)c3ccccc13)C(=O)N2,72.2%,22.1,16.2%,50.5%,22.5%,66.4%,68.2%,58.6%,59.5%,54%,28.6%,11.3,76.5,63.6%,34.7,66%,50.1%,20%,73.4%
CCN(CC)CCCNCc1cc(-c2ccccc2)nc2ccccc12,16.6%,24.3,50.7%,31.3%,77.8%,39.8%,70.2%,32.7%,80%,4.63% (active),15.3%,55.1,82.5,–,75,69.6%,95.6%,9.8% (active),92.7%
Fc1cc2[nH]ncc2c2c3c(c(-c4cn[nH]c4C(F)(F)F)nc12)C1CCC3C1 (configuration not stated),4.96% (active),19.4,9.41% (active),-5.18% (active),-89.8% (active),3.13% (active),8.79% (active),-32.4% (active),0.635% (active),-6.09% (active),9.48% (active),13,10.1,4.85% (active),14,-28.8% (active),-18.5% (active),0.44% (active),-0.348% (active)
C#CCC(C(=O)OCC)C(=O)OCC,101%,102,110%,101%,128%,104%,103%,101%,108%,105%,106%,103,102,104%,99.8,105%,101%,99.2%,109%
CCn1cc(-c2ccnc(NCCNS(=O)(=O)c3ccc(Br)cc3)c2)c(-c2cccc(OC)c2)n1,84.7%,42.1,70.9%,80.8%,99.8%,71.5%,95.4%,78.3%,89.8%,83.3%,69.2%,56.5,83.2,58.8%,41.7,64%,71%,94.2%,100%
